Source: PubChem BioAssay AID1626 (SRMLSC, 2009)
Hit rate of the full screen: of about 220,000 compounds, about 2,000 (0.91%) were called active. Not shown: some 2% with an inconclusive outcome. No stated cut-off is given here; in the data, inconclusive means inhibition above about 80% without an active follow-up result; inactive means below that; test concentration not stated here. Only a sample is shown. Results with a measured potency or affinity are listed apart.

Assay: M. tuberculosis H37Rv growth inhibitors, H37Rv strain (AID 1626);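 further: bacteria incubated seven days before Alamar blue readout; 0% = bacteria only wells and 100% = bacteria with antibiotic wells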
Settings: active compounds read high, concentration not given here

**Q.** Which inhibition does the source give for Cc1nc(C(=O)Nc2ccc(F)cc2)nn1-c1ccc([N+](=O)[O-])cc1 here?
**A.** -5.91% (inactive)

**Q.** For CCC1(C)Cc2ccccc2C(Nc2c(C)n(C)n(-c3ccccc3)c2=O)=N1 (stereo not given), which inhibition is on record?
**A.** -6.85% (inactive)

**Q.** For Cc1nc(-c2cccc(NC(=O)C3CCCCC3)c2)cs1, which inhibition is on record?
**A.** -1.02% (inactive)

**Q.** Which inhibition does the source give for COc1ccccc1Nc1nc(-c2ccc3c(c2)NC(=O)CO3)cs1 here?
**A.** -3.16% (inactive)

**Q.** Which inhibition does the source give for COc1cccc(-c2nc(-c3ccc4c(c3)NC(=O)CO4)cs2)c1 here?
**A.** 22.4% (inactive)

**Q.** With CCC(C(=O)Nc1cc(Cl)c(OC)cc1OC)c1ccccc1 (stereo not given) as the molecule, how does the inhibition read?
**A.** -3.66% (inactive)

**Q.** Which inhibition does the source give for CC(=O)OC(C(=O)Nc1ccccc1)C(C)S(=O)(=O)c1ccccc1 (stereo not given) here?
**A.** -4.23% (inactive)

**Q.** Which inhibition does the source give for O=C(Nc1ccccc1Cl)O/N=C/c1ccncc1 here?
**A.** -1.05% (inactive)

**Q.** With CC(C)C(=O)Nc1ccc(C(=O)NNC(=O)NC2CCCCC2)cc1 as the molecule, how does the inhibition read?
**A.** -3.11% (inactive)

**Q.** Which inhibition does the source give for COc1cccc(NC2c3ccccc3C(=O)N2Cc2ccccc2Cl)c1 (stereo not given) here?
**A.** 8.87% (inactive)

**Q.** Which inhibition does the source give for O=C(OCc1ccc([N+](=O)[O-])cc1)c1ccc2ccccc2n1 here?
**A.** 40.4% (inactive)

**Q.** With O=C(COC(=O)c1ccc2ccccc2n1)c1ccc(F)cc1 as the molecule, how does the inhibition read?
**A.** -7.45% (inactive)

**Q.** For O=C(O)CSc1nc2ccccc2[nH]1, which inhibition is on record?
**A.** -9.58% (inactive)

**Q.** For O=C(CSc1nc2ccccc2s1)N1c2ccccc2Sc2ccccc21, which inhibition is on record?
**A.** 1.29% (inactive)

**Q.** Which inhibition does the source give for COc1ccc(C(C)(C)C)cc1NC(=O)COC(=O)c1ncc(Cl)c(Cl)c1Cl here?
**A.** -2.28% (inactive)

**Q.** Which inhibition does the source give for COc1ccc(NC(=O)COC(=O)c2cc(SC)ccc2Cl)c(OC)c1 here?
**A.** 10.1% (inactive)

**Q.** For Cc1ccc(N2C(=O)c3cccc4c([N+](=O)[O-])ccc(c34)C2=O)c2cccnc12, which inhibition is on record?
**A.** -2.68% (inactive)

**Q.** With O=C1c2cccc3c([N+](=O)[O-])ccc(c23)C(=O)N1c1nccs1 as the molecule, how does the inhibition read?
**A.** -1.82% (inactive)

**Q.** Which inhibition does the source give for O=C1c2ccc(Oc3cccc([N+](=O)[O-])c3)cc2C(=O)N1c1ccccn1 here?
**A.** -2.15% (inactive)

**Q.** Which inhibition does the source give for O=C1c2cccc3cccc(c23)C(=O)N1Cc1cccnc1 here?
**A.** -2.19% (inactive)

**Q.** Which inhibition does the source give for O=C1c2cccc3cccc(c23)C(=O)N1c1ccccn1 here?
**A.** 2% (inactive)

**Q.** Which inhibition does the source give for O=C1c2cccc3cccc(c23)C(=O)N1CC1CCCO1 (stereo not given) here?
**A.** 0.46% (inactive)

**Q.** With O=C1c2ccccc2C(=O)N1CC1CCCO1 (stereo not given) as the molecule, how does the inhibition read?
**A.** -1.11% (inactive)

**Q.** With O=C1c2ccc3c4c(ccc(c24)C(=O)N1Cc1cccnc1)C(=O)N(Cc1cccnc1)C3=O as the molecule, how does the inhibition read?
**A.** 7.76% (inactive)

**Q.** For CCOC(=O)c1[nH]c2cc(OC)c(OC)cc2c1NC(=O)CN1CCN(C)CC1, which inhibition is on record?
**A.** -4.7% (inactive)

**Q.** With COC(=O)CS(=O)(=O)c1ccc(C)cc1 as the molecule, how does the inhibition read?
**A.** -7.54% (inactive)

**Q.** For CCCOC(=O)c1c(NC(=O)CCCn2nc([N+](=O)[O-])cc2C)sc(C(=O)OC)c1C, which inhibition is on record?
**A.** -6.65% (inactive)

**Q.** With CCOP(=O)(OCC)C(Nc1cc(Cl)cc(Cl)c1)c1cccc(O)c1 (stereo not given) as the molecule, how does the inhibition read?
**A.** 1.6% (inactive)

**Q.** For CCO[C@@H]1OC(C(=O)Nc2ccccc2)=C[C@H](c2ccc(C(F)(F)F)cc2)[C@H]1CCCO, which inhibition is on record?
**A.** 3.16% (inactive)

**Q.** With Cc1occc1-c1nnc(SCC(=O)c2c(N)n(Cc3ccccc3)c(=O)n(C)c2=O)n1C as the molecule, how does the inhibition read?
**A.** 4.82% (inactive)

**Q.** Which inhibition does the source give for CCCC(=O)Nc1ccc(C(=O)NN=C(C2CC2)C2CC2)cc1 here?
**A.** -2.7% (inactive)

**Q.** Which inhibition does the source give for CCCSc1nnc(CSc2nc3nc(C)cc(C)n3n2)o1 here?
**A.** -11.4% (inactive)

**Q.** Which inhibition does the source give for CCCCSc1nnc(CSc2nc3nc(C)cc(C)n3n2)o1 here?
**A.** 8.33% (inactive)

**Q.** With Cc1cc2nc(N)sc2cc1[N+](=O)[O-] as the molecule, how does the inhibition read?
**A.** -4.98% (inactive)

**Q.** With COc1ccc(/C=C/c2nc(-c3ccccc3O)n(-c3ccccc3)n2)cc1 as the molecule, how does the inhibition read?
**A.** -4.12% (inactive)

**Q.** With Oc1ccc(/C=C/c2nc(-c3ccccc3O)n(-c3ccccc3)n2)cc1 as the molecule, how does the inhibition read?
**A.** 21.6% (inactive)

**Q.** For O=C(Nc1ccc(Nc2ccncc2)cc1)c1ccc([N+](=O)[O-])cc1, which inhibition is on record?
**A.** -0.61% (inactive)

**Q.** For O=C(Nc1ccc(Nc2ccncc2)cc1)c1ccc(Nc2ccnc3ccc([N+](=O)[O-])cc23)cc1, which inhibition is on record?
**A.** -3.41% (inactive)

**Q.** Which inhibition does the source give for N#Cc1c(-c2ccccc2)nc(-c2ccccc2)nc1N1CCOCC1 here?
**A.** -9.91% (inactive)

**Q.** For COc1ccc(-c2nc(-c3ccccn3)nc(N3CCN(C)CC3)c2C#N)cc1, which inhibition is on record?
**A.** 1.76% (inactive)

**Q.** With COc1ccc(-c2nc(-c3cccc(C)c3)nc(N3CCN(C)CC3)c2C#N)cc1 as the molecule, how does the inhibition read?
**A.** 6.59% (inactive)

**Q.** Which inhibition does the source give for COc1cccc(-c2nc(N3CCN(C)CC3)c3ccccc3n2)c1O here?
**A.** 10.5% (inactive)

**Q.** With COc1ccc(-c2nc(-c3ccccc3)nc(N3CCN(C)CC3)c2C#N)cc1 as the molecule, how does the inhibition read?
**A.** 9.82% (inactive)

**Q.** For CN1CCN(c2nc(-c3ccccc3)nc(-c3ccccc3)c2C#N)CC1, which inhibition is on record?
**A.** 20.2% (inactive)

**Q.** Which inhibition does the source give for O=C(COC(=O)c1ccco1)Nc1ccccc1 here?
**A.** -8.55% (inactive)

**Q.** Which inhibition does the source give for CC(=O)c1sc(=S)n(-c2ccccc2)c1C here?
**A.** 7.39% (inactive)

**Q.** For O=C(Cn1cnc2c(cnn2-c2ccc(F)cc2)c1=O)N1CCN(c2ccccc2F)CC1, which inhibition is on record?
**A.** 3.88% (inactive)

**Q.** With O=S(=O)(c1ccc(-c2csc(-c3cccnc3)n2)cc1)N1CCOCC1 as the molecule, how does the inhibition read?
**A.** 3.97% (inactive)

**Q.** With NC(=O)NC(=O)COC(=O)c1ccccc1OCc1ccc(F)cc1 as the molecule, how does the inhibition read?
**A.** 4.1% (inactive)

**Q.** Which inhibition does the source give for CN(C)S(=O)(=O)c1cc(NC(=O)CN2CCCc3ccccc32)ccc1Cl here?
**A.** -10.6% (inactive)

**Q.** For O=C(CN1CCN(S(=O)(=O)c2ccc(Cl)cc2)CC1)Nc1ccc(F)cc1F, which inhibition is on record?
**A.** 6.43% (inactive)

**Q.** With O=C(Cc1nnc(NC(=O)Nc2ccc(Cl)cc2)s1)NCc1ccccc1 as the molecule, how does the inhibition read?
**A.** -0.51% (inactive)

**Q.** Which inhibition does the source give for Cc1nc(SCC(=O)Nc2ccccn2)n[nH]1 here?
**A.** -3.41% (inactive)

**Q.** Which inhibition does the source give for O=C(CCN1C(=O)C2C3C=CC(C3)C2C1=O)Nc1ccc2c(c1)OCO2 (stereo not given) here?
**A.** -1.34% (inactive)

**Q.** With CCOCC(=O)Nc1ccc(C)c(Cl)c1 as the molecule, how does the inhibition read?
**A.** 76.9% (inactive)

**Q.** For CCOC(=O)C(=O)Nc1ccc(OCc2ccccc2)cc1, which inhibition is on record?
**A.** 12.6% (inactive)

**Q.** With CC(=O)OCC(=O)Nc1ccc(Br)c(C)c1 as the molecule, how does the inhibition read?
**A.** 21.6% (inactive)

**Q.** Which inhibition does the source give for Cc1cccc(NC(=O)CCN2C(=O)C3C4C=CC(C4)C3C2=O)c1 (stereo not given) here?
**A.** 3.17% (inactive)

**Q.** With CCOc1ccc(NC(=O)Cc2ccccc2)cc1 as the molecule, how does the inhibition read?
**A.** 5.27% (inactive)

**Q.** Which inhibition does the source give for O=C(CSc1ncn[nH]1)Nc1ccc(OCc2ccccc2)cc1 here?
**A.** 47.3% (inactive)
